Values without a mark were called inactive.
tested on: Vero E6 infected with SARS-CoV-2; assay: inhibition of SARS-CoV-2 cytopathic effect; higher = more antiviral protection, active = above 15; conditions: 10000 nM; 48 h

SMILES	inhibition of SARS-CoV-2 cytopathic effect
Cc1ccc(C(=O)c2ccc(CC(=O)O)n2C)cc1 [tolmetin]	0.75%
COc1cccc(-c2cc(=O)c3ccccc3o2)c1N	-5.22%
CC(=O)O[C@]1(C(C)=O)CC[C@H]2[C@@H]3C=C(C)C4=CC(=O)CC[C@@H]4[C@H]3CC[C@@]21C [nomegestrol-acetate]	-2.55%
O=C1CN(/N=C/c2ccc([N+](=O)[O-])o2)C(=O)N1 [nitrofurantoin]	1.5%
COc1cc2nccc(Oc3ccc(NC(=O)Nc4ccc(F)cc4F)c(F)c3)c2cc1OC	5.75%
CS(=O)(=O)N(Cc1ccco1)C[C@@H](O)Cn1c2ccccc2c2ccccc21	9.76%
C/C=C1\[C@H]2C=C(C)C[C@]1(N)c1ccc(=O)[nH]c1C2 [(-)-Huperzine A]	-0.5%
CC(=O)N(O)C/C=C/c1cccc(Oc2ccccc2)c1	-2.02%
CCOC1O[C@H]([C@@H](COCc2ccccc2)OCc2ccccc2)[C@H](OCc2ccccc2)[C@H]1O (stereo not given in full) [tribenoside]	1.9%
CCS(=O)(=O)N1CCN(c2ccc(Nc3ncc(C(N)=O)c(NC4CC4)n3)cc2)CC1	-5.53%
Cc1ccc(-c2ncc[nH]2)cc1NC(=O)c1ccc(OCc2ccccn2)cc1	-4.54%
C[C@]12CC[C@H](O)CC1=CC[C@@H]1[C@@H]2CC[C@]2(C)C(c3cccnc3)=CC[C@@H]12 [Abiraterone (CB-7598)]	1.88%
CC(C)(C)c1ccc(O)cc1 [4-tert-butylphenol]	2.59%
CC(=O)OCC(=O)[C@@]1(O)CC[C@H]2[C@@H]3CCC4=CC(=O)CC[C@]4(C)[C@H]3C(=O)C[C@@]21C [cortisone-acetate]	0.27%
O=C1OC(OC(=O)c2cccnc2Nc2cccc(C(F)(F)F)c2)c2ccccc21 (stereo not given) [talniflumate]	0.53%
N#Cc1ccc(N(Cc2ccc(Br)cc2)n2cnnc2)cc1	-2.52%
NC(=S)N/N=C/c1coc2ccccc2c1=O.[Cl][Cu][Cl]	2.4%
Cc1nc(C#Cc2ccnc(Cl)c2)c(C)n1-c1ccc(F)cc1 [basimglurant]	4.98%
CCCCC(=O)O[C@H]1CC[C@H]2[C@@H]3CCc4cc(O)ccc4[C@H]3CC[C@]12C	-0.83%
C[N+](C)(C)CCOC(=O)CCC(=O)OCC[N+](C)(C)C [succinylcholine-chloride]	0.28%

SMILES	inhibition of SARS-CoV-2 cytopathic effect
Cc1cc(C)cc(OCC2CNC(=O)O2)c1 (stereo not given) [metaxalone]	-0.42%
CC(C(=O)O)c1ccc(C(=O)c2cccs2)cc1 (stereo not given) [suprofen]	-2.92%
Cc1cccc(C)c1NC1=NCCCS1 [xylazine]	-0.19%
CC1=C(C(=O)O)N2C(=O)[C@@H](NC(=O)[C@H](N)c3ccc(O)cc3)[C@H]2SC1 [cefadroxil]	-1.18%
N=C(NCc1ccc(Cl)cc1)SCCCc1c[nH]cn1 [clobenpropit]	0.31%
N#Cc1ccccc1-c1cc(-c2ccccn2)cn(-c2ccccc2)c1=O [Perampanel]	-5.2%
C/C(=C\c1csc(C)n1)[C@@H]1C[C@@H]2O[C@]2(C)CCC[C@H](C)[C@H](O)[C@@H](C)C(=O)C(C)(C)[C@@H](O)CC(=O)N1 [ixabepilone]	-2.57%
COc1ccc2c(Oc3ccc(NC(=O)c4c(C)n(CC(C)(C)O)n(-c5ccccc5)c4=O)nc3)ccnc2c1	-0.65%
COC(=O)C1=CCCN(C)C1 [arecoline]	1.15%
COc1cc([S+](C)[O-])ccc1-c1nc2cccnc2[nH]1 (stereo not given) [sulmazole]	-0.68%
O=C(O)CCN(O)C(=O)CCCCCCCCC1CC1	5.29%
N=C1N[C@H]2[C@H](CS[C@H]2CCCCC(=O)O)N1 [2-iminobiotin]	-2.17%
Cc1cc(O)ccc1Cl [chlorocresol]	1.88%
CC(C)(Oc1ccc(CCNC(=O)c2ccc(Cl)cc2)cc1)C(=O)O [bezafibrate]	-0.38%
O=C(O)C1=CCNCC1 [isoguvacine]	2.12%
Cc1ccnc(NS(=O)(=O)c2ccc(N)cc2)n1 [sulfamerazine]	-0.59%
O=C1C=CC(=O)C2=C1C1c3ccccc3C2c2ccccc21	5.57%
CCOC(=O)Nc1cc(-c2ccc(C)c(NS(C)(=O)=O)c2)nn2c(C)nnc12 [bromosporine]	-19.3%
CC(C)(Cc1ccc2ccccc2c1)NC[C@@H](O)COc1cccc(Cl)c1C#N	62.5% (active)
O=C(NCCCCCCNC(=O)ON=C1CCCCC1)ON=C1CCCCC1	2.7%
